In the library only some 8.3% were active in any assay of this set; here they are far more common.
MARV entry inh: Marburg virus entry inhibition | Potency, µM (doses to about 37.8 µM), most hits filed as inhibitors | Marburg virus pseudotyped entry inhibition, cell reporter | 300,000 compounds, 1.8% hits; calls by dose curve; tested in HEK293 cells
FBPA Giardia inh: blocks Giardia fructose-bisphosphate aldolase activity. purified Giardia FBPA. Potency, µM (series often up to 59.6 µM), most hits filed as inhibitors. 290,000 compounds, 0.71% hits; also: nearly all actives have a fitted effect of over 55% in size
Target sequence (A8B2U2 whole entry, looked up): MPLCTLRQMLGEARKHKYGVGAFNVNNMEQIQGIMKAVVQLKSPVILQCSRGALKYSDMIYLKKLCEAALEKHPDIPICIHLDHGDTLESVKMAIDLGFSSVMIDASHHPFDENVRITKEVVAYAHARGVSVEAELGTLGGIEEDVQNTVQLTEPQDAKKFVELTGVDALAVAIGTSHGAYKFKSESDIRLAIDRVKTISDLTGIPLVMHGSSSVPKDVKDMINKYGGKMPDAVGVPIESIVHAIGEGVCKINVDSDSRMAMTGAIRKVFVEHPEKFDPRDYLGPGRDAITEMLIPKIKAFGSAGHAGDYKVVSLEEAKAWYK
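40 nM FBPA preincubated 10 min at RT with compound (up to 57.5 uM final), then substrate plus GAPDH/TPI/NAD/arsenate coupling and diaphorase/resazurin added. Fluorescence read after 20 min at RT, 525/598 nm.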
FMDV inh: blocks foot and mouth disease virus. 410,000 compounds, 1.2% hits. AID 1159524. FMDV antiviral cell-based qHTS. Potency, µM (series often up to 57.9 µM), most hits filed as inhibitors; calls by dose curve; tested in HEK293T cells; also: read-out not given here; nearly all actives have a fitted effect of over 45% in size
Lassa entry inh: blocks Lassa virus binding to or entry into cells | Lassa virus pseudotype entry inhibition, cell reporter | 300,000 compounds, 1.2% hits | Potency, µM (series often up to 37.9 µM), most hits filed as inhibitors; calls by dose curve; tested in HEK293 cells; also: nearly all actives have a fitted effect of over 50% in size
HCV inhibitor: inhibitors of hepatitis C virus infection. AID 651820. Huh7.5.1 HCVcc-Cre infection, luciferase reporter, 44 h. Potency, µM (series often up to 41.8 µM), most hits filed as inhibitors. 340,000 compounds, 3.4% hits
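1,000 cells/well; 4 h culture; + compound; + HCVcc-Cre (~0.5 moi); 44 h; luciferase substrate, RT 15 min; read 15 sec.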
HCMV antiviral: human cytomegalovirus inhibition | HFF cells, HCMV-luciferase reporter, 72 h; stronger effect = lower value | activity change, negative = inhibition, % at 57.5 µM | 410,000 compounds, 4.5% hits | AID 1259415; in the data active = activity change below about -60%; inconclusive = no clear call, values can overlap the other calls; inactive = above about -39%
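Inhibition of viral replication was scored as loss of reporter luminescence in HFFs infected with HCMV-luciferase (MOI 1 PFU/cell) for 72 h; compounds tested at 2 doses, normalized to buffer and Salinomycin controls.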
Numbers stand for hits; [ ] = another dose, or the depositor's remark. Unless noted, calls follow the shape of the dose curve; as a rule, active = well fitted curve in the direction sought with a large enough effect; inconclusive = small, poorly fitted or top-dose-only effect, or another doubt; inactive = no such curve, though single readings can be large; an effect the other way counts as inactive or inconclusive.

For CCN(CC)c1ccc(NC(=O)c2ccccc2Br)cc1S(=O)(=O)Nc1ccccc1OC the results were MARV entry inh inconclusive, FBPA Giardia inh inactive, FMDV inh inactive, Lassa entry inh inconclusive, HCV inhibitor inconclusive and HCMV antiviral inactive.
Screening CC(C)c1ccc(/C=N/NC(=O)c2ccccn2)cc1 returned MARV entry inh 5.01µM, FBPA Giardia inh inactive, FMDV inh 12.6µM, Lassa entry inh inconclusive, HCV inhibitor inactive and HCMV antiviral inactive.
Screening Cc1ccc2c(c1)C(C)(c1ccccc1)CC(C)(C)N2C(=O)c1ccc(F)cc1 (centres undefined) returned FMDV inh inconclusive, Lassa entry inh inactive and HCMV antiviral inconclusive.
Cc1nc2nc(-c3ccc(Cl)cc3Cl)nn2c(C)c1CCC(=O)Nc1ccc(F)cc1 was read as MARV entry inh inactive, FMDV inh inactive, Lassa entry inh inactive and HCMV antiviral inactive.
For O=C1NC(=O)/C(=C\c2ccc(OCc3cccc(C(=O)O)c3)c(Cl)c2)N1 the results were MARV entry inh inconclusive, FBPA Giardia inh inactive, FMDV inh inactive, Lassa entry inh 6.31µM, HCV inhibitor inactive and HCMV antiviral inactive.
For CCOc1ccccc1Nc1ccnc2cc(Cl)ccc12 the results were MARV entry inh inconclusive, FBPA Giardia inh inactive, FMDV inh inactive, Lassa entry inh 10µM, HCV inhibitor inconclusive and HCMV antiviral inconclusive.
For CCC(=O)Nc1ccccc1C(=O)NC1CCCCC1 the results were MARV entry inh inactive, FBPA Giardia inh inactive, FMDV inh inactive, Lassa entry inh inactive, HCV inhibitor inactive and HCMV antiviral -110.
Cc1ccc(Cn2c(C)c(C(=O)NCc3ccc(Cl)c(Cl)c3)sc2=O)cc1 was read as FMDV inh inactive and HCMV antiviral inactive.
For COc1ccc(-c2noc(CCC(=O)NCCCN3CCC(C)CC3)n2)cc1 the results were MARV entry inh inconclusive, FBPA Giardia inh inactive, FMDV inh inactive, Lassa entry inh inactive, HCV inhibitor inactive and HCMV antiviral inactive.
Screening Cc1ccccc1NC(=O)CCl returned FBPA Giardia inh inactive, FMDV inh inconclusive, HCV inhibitor inactive and HCMV antiviral inactive.
CCOC(=O)[C@]12CCC=C1N(Cc1cccc3ccccc13)C(=O)[C@H](CC(=O)NCc1ccc(OC)c(OC)c1)C2 was read as FMDV inh 35µM and HCMV antiviral -65.
Screening COc1cc2c(cc1NC(=O)c1ccc3c(c1)OCO3)oc1ccccc12 returned MARV entry inh inconclusive, FBPA Giardia inh inactive, Lassa entry inh inconclusive, HCV inhibitor 14µM and HCMV antiviral inactive.
For Cc1ccc(C(=O)O[C@H](C(=O)O)[C@@H](OC(=O)c2ccc(C)cc2)C(=O)O)cc1 (tested in a mixture with another compound) the results were MARV entry inh inactive, FBPA Giardia inh inactive and Lassa entry inh inactive.
`CC[C@H](C)[C@H](NC(=O)[C@H](Cc1ccc(O)cc1)NC(=O)[C@@H](NC(=O)[C@H](CCCN=C(N)N)NC(=O)[C@@H](N)CC(=O)O)C(C)C)C(=O)N[C@@H](Cc1ccc(N)cc1)C(=O)N1CCC[C@H]1C(=O)N[C@@H](Cc1ccccc1)C(=O)O` gave FBPA Giardia inh inactive.
`Cc1ccc(-n2c(C)cc(C3=NNC(=NC4CC4)SC3)c2C)cc1C` gave FBPA Giardia inh inactive, FMDV inh 17.8µM, HCV inhibitor inactive and HCMV antiviral -99.5.
CCOC(=O)c1c(NC(=O)c2ccc(S(=O)(=O)N3CCC(C)CC3)cc2)sc2c1CCN(CC)C2 was read as FMDV inh inactive, Lassa entry inh inactive and HCMV antiviral -82.
`CN(N=Nc1cccc([N+](=O)[O-])c1)c1cccc([N+](=O)[O-])c1` gave MARV entry inh inactive, FBPA Giardia inh inactive, FMDV inh inactive, Lassa entry inh inactive, HCV inhibitor inconclusive and HCMV antiviral inactive.
Screening CCOC(=O)C1CCN(C(c2cccnc2)c2c(NC(=O)c3ccco3)sc(C)c2C)CC1 (centres undefined) returned MARV entry inh inconclusive, FBPA Giardia inh inactive, FMDV inh 25.1µM, Lassa entry inh inconclusive, HCV inhibitor 6.31µM and HCMV antiviral -97.3.
For Cc1cc(O)c2c(c1)C(=O)c1cccc(O)c1C2=O the results were MARV entry inh inactive, FBPA Giardia inh inactive, FMDV inh inactive, Lassa entry inh inactive, HCV inhibitor inactive[8.37 µM] and HCMV antiviral inactive.
Screening Cc1noc(C)c1C(=O)Nc1ccc(N(C)C)cc1 returned FMDV inh inconclusive, HCV inhibitor inactive and HCMV antiviral inactive.
For Cc1cc(NC(=O)CSCC(=O)Nc2ccc(C)c(C)c2)no1 the results were FMDV inh inactive, HCV inhibitor inactive and HCMV antiviral active.
CC(C)C[C@H]1C(=O)N2CCCC2[C@]2(O)O[C@](NC(=O)[C@@H]3C=C4c5cccc6[nH]c(Br)c(c56)C[C@H]4N(C)C3)(C(C)C)C(=O)N12 (some centres undefined) was read as MARV entry inh 10µM and FBPA Giardia inh inactive.
`c1ccc2c(c1)[nH]c1c(N3CCSCC3)ncnc12` gave MARV entry inh inactive, FBPA Giardia inh inactive, FMDV inh 22µM, Lassa entry inh inactive, HCV inhibitor 13µM and HCMV antiviral inactive.
O=C(c1cccs1)c1ccc(-c2cccs2)s1 was read as MARV entry inh 11µM, FBPA Giardia inh inactive, FMDV inh inactive, Lassa entry inh inconclusive, HCV inhibitor inconclusive and HCMV antiviral inactive.
`CCOC(=O)C1CCN(C(c2ccccc2)c2c(O)cc(C)n(Cc3ccco3)c2=O)CC1` (centres undefined) gave FMDV inh inactive, Lassa entry inh inactive and HCMV antiviral inactive.
`Cc1ccc(Cl)c(OCC(=O)Nc2ccccc2C(=O)NC2CC2)c1` gave FMDV inh inactive, HCV inhibitor inactive and HCMV antiviral -100.
For Cc1cc(NC(=O)C2CCC2)n(-c2ccccn2)n1 the results were MARV entry inh inactive, FBPA Giardia inh inactive, FMDV inh inactive, Lassa entry inh inactive, HCV inhibitor 10µM and HCMV antiviral inactive.
